This note sets out measurements from PubChem BioAssay (NCATS).

Inconclusive results are not listed. Values without a mark were called inactive. Active and inactive are the calls of the source. Calls come from the whole dose curve; as a rule, active = well fitted cell-killing curve with a large enough effect; inconclusive = small, poorly fitted or top-dose-only effect; inactive = flat fitted curve, though single readings scatter.
Potency is the fitted concentration of half-maximal effect.

This assay can be described thus: qHTS of pediatric cancer cell lines to identify multiple opportunities for drug repurposing: Primary screen for BT-37 cells (AID 1347094). The conditions noted are these: BT-37 viability, CellTiter-Glo luminescence, 48 h; series mostly up to 57.3 µM; activity change, negative = cytotoxic: at the top concentration. An excerpt:
Drug repurposing or repositioning has been offered as a strategy for drug development in oncology programs. This approach has special potential for childhood cancers and other rare or orphan diseases, where the expected return on new drug development has been a disincentive to pharmaceuticals. […] In this project we exploit the poly-pharmacology of drugs to discover new indications via phenotypic screening of a panel of 19 well-characterized cell lines derived from solid tumors seen in children and adolescents. The goal is to identify approved drugs with previously unrecognized anticancer properties that has the potential to reveal new mechanisms and biological processes involved in carcinogenesis or drug resistance. We employed a titration-based paradigm (quantitative high-throughput screening or qHTS), where all compounds were tested at multiple concentrations for their effect on cell viability. Concentration-response curves (CRCs) were derived directly from the primary screen, and both potency and efficacy values were used to identify compounds with robust bioactivity profiles. We screened the NIH Chemical Genomics Center (NCGC) Pharmaceutical Collection (NPC) and Mechanism Interrogation Plate (MIPE) small molecule collections of approved and investigational compounds against these cell lines; and measured metabolically active cells after 48 hours of compound treatment as a proxy for cell viability. […] Assay Submitter: Nathalia J. Martinez, National Center for Advancing Translational Sciences, National Institutes of Health, Rockville, MD, USA; email: natalia.martinez@nih.gov Shen, M et al. Quantitative high-throughput phenotypic screening of pediatric cancer cell lines identifies multiple opportunities for drug repurposing. Oncotarget 2017 Dec 19;9(4):4758-4772. PMID 29435139.
The cells were obtained from University of North Carolina (UNC), Pediatric Preclinical Testing Program (PPT), and Coriell Institute (CI). qHTS cell viability assay: Cells were assayed in growth media at a density of 500-1,000 cells/well. Five microliters of cells were dispensed into 1,536-well, white, solid-bottom, TC-treated plates (Greiner Bio One) using a multidrop dispenser and incubated at 37 degrees C, 5% CO2, under a humidified atmosphere for 5 hours. Twenty-three nanoliters of compounds and controls (neutral control DMSO or positive control bortezomib at final concentration of 2.3 µM) were subsequently transferred by Kalypsys pintool. For primary screens, the MIPE collection was tested at 11-point dilutions (final concentrations range from 0.78 nM to 46 µM) and the NPC collection at 8-point dilutions (final concentrations range from 0.59 nM to 46 µM). Compounds tested in follow-up screens were assayed at 11-point dilutions. Cells were incubated for 48 hours, followed by addition of 3 µL of CellTiter-Glo (Promega). After a 15 min incubation at room temperature, samples were analyzed for luminescence intensity using a ViewLux High-throughput CCD imager equipped with clear filters.
In general terms: In qHTS, concentration-response curves come from the screen itself.
With `CN1CCN(Cc2ccc(NC(=O)Nc3ccc(Oc4cc(NC(=O)C5CC5)ncn4)cc3)cc2C(F)(F)F)CC1`, the Potency is 0.544 µM (active).

Regarding `COc1ccc2c(OCc3nnc4ccc(-c5ccccc5)nn34)ccnc2c1`, the “activity change, negative = cytotoxic” value is 8.7%.

Turning to `CC(C)(C)c1cnc(CSc2cnc(NC(=O)C3CCNCC3)s2)o1`, the Potency was 0.385 µM (active).

As for `C[C@@H]1COC(Nc2ccc3ncnc(Nc4ccc(OCc5nccs5)c(Cl)c4)c3c2)=N1`, the Potency was 24.3 µM (active).

`Cn1c2cc(S(C)=O)sc2c2cnn(Cc3cccc(N)c3)c(=O)c21` (stereo not given): the “activity change, negative = cytotoxic” value was -16%.

For the molecule `CCCCOc1c(C(=O)c2c(F)cc(C)cc2F)cnc2n[nH]cc12`, the Potency is 17.2 µM (active).

Regarding `O=C(C=Cc1cccc(S(=O)(=O)Nc2ccccc2)c1)NO`, the Potency was 7.03 µM (active).

On to `Cc1ccc(C(=O)Nc2cccc(C(F)(F)F)c2)cc1-c1ccc2nc(NCCN3CCOCC3)ncc2c1`, for which the Potency is 6.11 µM (active).

With `O=C(c1cncc(Br)c1)N1CCC(N2CCCC2)CC1`, the “activity change, negative = cytotoxic” value is 10.7%.

As for `C1Cc2[nH]nc(-c3nn[nH]n3)c2C1`, the “activity change, negative = cytotoxic” value is 14.7%.

For `CC(=O)SC[C@@H](C)C(=O)N1CCC[C@H]1C(=O)N[C@@H](Cc1ccccc1)C(=O)O`, the “activity change, negative = cytotoxic” value is 9.55%.

Consider `CC(C)=CCCC(C)=CCCC(C)=CCSc1ccccc1C(=O)O`, for which the Potency is 7.69 µM (active).

With `COCCOc1ccc2c(c1)ncn2-c1ccc2cccc(N3CCC(N)CC3)c2n1`, the Potency is 24.3 µM (active).

Regarding `Cc1ccc(CN2CCNCC2)cc1NC(=O)CNc1ccc(F)c(F)c1`, the “activity change, negative = cytotoxic” value was 2.23%.

On to `CC(C)c1ccccc1Cc1cc(C(=O)Nc2ccc(S(=O)(=O)c3ccccc3C(C)(C)C)cc2)c(O)c(O)c1O`, for which the Potency is 24.3 µM (active).

Take `COc1ccc(F)c(F)c1C(=O)c1cnc(NC2CCN(S(C)(=O)=O)CC2)nc1N`: the Potency is 3.43 µM (active).

Regarding `CC(=O)OCC(=O)[C@@]1(O)[C@H](C)C[C@H]2[C@@H]3C=C(C)C4=Cc5c(cnn5-c5ccccc5)C[C@]4(C)[C@@H]3[C@@H](O)C[C@@]21C`, the Potency was 19.3 µM (active).

On to `O=C(Nc1cn[nH]c1-c1nc2ccc(CN3CCOCC3)cc2[nH]1)NC1CC1`, for which the Potency was 12.2 µM (active).

Take `Cc1cc(Nc2cc(N3CCN(C)CC3)nc(C=Cc3ccccc3)n2)n[nH]1`: the Potency was 44.4 µM (active).

As to `CN1c2cc(O)c(N=NC(N)=O)cc2CC1S(=O)(=O)O` (stereo not given), the “activity change, negative = cytotoxic” value was -11.7%.

Take `CCN1CCN(CC(=O)Nc2ccc(-c3cccc4c(=O)cc(N5CCOCC5)oc34)c3sc4ccccc4c23)CC1`: the Potency is 4.85 µM (active).

`Clc1ccc2ncc(-c3cccc(NC4CNC4)n3)n2c1`: the Potency is 17.2 µM (active).

In the case of `C=C1C(=CC=C2CCC[C@]3(C)[C@@H]([C@H](C)C=C[C@H](C)C(C)C)CC[C@@H]23)C[C@@H](O)C[C@@H]1O`, the Potency was 0.968 µM (active).

With `Nc1ccc(S(=O)(=O)Nc2ncccn2)cc1`, the “activity change, negative = cytotoxic” value is 17.7%.

Regarding `C=CCn1c(=O)c2cnc(Nc3ccc(N4CCN(C)CC4)cc3)nc2n1-c1cccc(C(C)(C)O)n1`, the Potency was 0.611 µM (active).

On to `Cc1c(Cn2c(C)nc3c(C(=O)O)cc(N4CCOCC4)cc32)cccc1C(F)(F)F`, for which the “activity change, negative = cytotoxic” value is -14.6%.

Consider `Cc1ccc(C(=O)Nc2ccc(CN3CCN(C)CC3)c(C(F)(F)F)c2)cc1C#Cc1cnc2cccnn12`, for which the Potency was 6.85 µM (active).

With `O=C(NCCCNc1nc(Nc2cccc(NC(=O)N3CCCC3)c2)ncc1I)c1cccs1`, the Potency was 24.3 µM (active).

Take `O=C(c1ccc(Nc2nccc(-c3cc4ccccc4s3)n2)cc1)N1CCC(N2CCCC2)CC1`: the Potency was 24.3 µM (active).

Turning to `O=C(O)[C@H](Cc1c[nH]c2ccccc12)N1C(=O)c2ccccc2C1=O`, the “activity change, negative = cytotoxic” value is -3.51% [at 116 µM].

Regarding `Nc1ncnc2c1c(-c1cnc3[nH]ccc3c1)nn2C1CCCC1`, the Potency was 1.72 µM (active).

Regarding `C=CC(=O)Nc1cccc(Oc2nc(Nc3ccc(N4CCN(C)CC4)cc3)ncc2Cl)c1`, the Potency is 21.7 µM (active).

In the case of `O=c1[nH]c(=O)n(C2CCCO2)cc1F` (stereo not given), the “activity change, negative = cytotoxic” value is 13.1% [at 116 µM].

For `Cc1[nH]c2ccccc2c1CCNCc1ccc(C=CC(=O)NO)cc1`, the Potency is 0.273 µM (active).

Take `Cc1nc2cnc3ccc(C#Cc4cccnc4)cc3c2n1-c1ccc(C(C)(C)C#N)cc1`: the Potency was 0.217 µM (active).

Turning to `COc1cccc2nc(-c3cccs3)nc(NN3C(=O)C=C(C)C3=O)c12`, the Potency is 0.863 µM (active).

For the molecule `O=C(O)C1(Cc2cccc(Nc3nccs3)n2)CCC(Oc2cccc(Cl)c2F)CC1` (stereo not given), the “activity change, negative = cytotoxic” value was -14.2%.

Regarding `CC(=O)c1c(C)c2cnc(Nc3ccc(N4CCNCC4)cn3)nc2n(C2CCCC2)c1=O`, the Potency is 24.3 µM (active).

With `Nc1ccn([C@@H]2O[C@H](CO)[C@H](O)C2(F)F)c(=O)n1`, the Potency was 0.0306 µM (active).

As to `Nc1nccc(Oc2ccc(NC(=O)c3c[nH]cc(-c4ccc(F)cc4)c3=O)cc2F)c1Cl`, the Potency was 2.17 µM (active).
